# Bioassay records from PubChem BioAssay.
# ELG1 DNA repair – ELG1-dependent DNA repair inhibition | Potency, µM (highest dose often 46.1 µM), for the others: at the highest dose activity change, negative = inhibition, hits mostly inhibitors | 330,000 tested, 2.3% active | HEK293T ELG1-luciferase reporter, luminescence, 16 h; DNA damage induced by 5-fluorouridine; also: potency is read from the fitted curve at half-maximal effect; nearly all actives have a fitted effect of over 55% in size
#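 In this reporter screen, reduction of luminescence relative to DMSO vehicle indicated activity. Compounds and 5-fluorouridine were added together to 2,000 cells per well, incubated for 16 hr at 37 °C, then developed with ONE-Glo.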
# VP16 counter – counter-screen for ROR gamma inhibitors: Gal4-VP16 reporter | Drosophila S2 Gal4-VP16 UAS-luciferase, luminescence, 20 h | 310,000 tested, 3.5% active | Potency, µM (series often up to 53.6 µM), for the others: top-dose activity, negative = inhibition, most hits filed as inhibitors;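 also: Gal4-VP16 expression switched on by copper sulfate through the metallothionein promoter; potency is read from the fitted curve at half-maximal effect; nearly all actives have a fitted effect of over 50% in size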
# IL1B secr inh – blocks inflammasome-driven IL-1 beta release; THP-1 LPS/ATP IL-1B secretion, AlphaLISA, 16 h; stronger effect = lower value; activity change, % at 57.5 µM; 360,000 tested, 4.7% active; AID 743279; in the data active = activity change below about -50%; inconclusive = mostly about -30% to -49%
#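 Secreted IL-1B measured by AlphaLISA bead assay after 16 h compound exposure of THP-1 cells; compounds (final up to 57.5 uM) added 1 h before LPS (250 ng/mL) and ATP (1.25 mM) stimulation; lower signal means less secretion.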
# DT40 TDP1 no CPT – qHTS for Inhibitors of human tyrosyl-DNA phosphodiesterase 1 (TDP1): qHTS in cells in absence of CPT | DT40 Tdp1-/- hTDP1 cells, no CPT, ATP luminescence, 48 h | Potency, µM (doses to about 46.2 µM), for the others: at the highest dose activity change, negative = growth inhibition, usual class: inhibitors | 420,000 tested, 15% active | AID 686978, 2013; also: potency is read from the fitted curve at half-maximal effect; nearly all actives have a fitted effect of over 55% in size
#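 DT40 Tdp1-/-;hTDP1 cells, no CPT (DMSO vehicle only), 400 cells/well; compounds pin-transferred; ≥48 hr, 37 °C; CellTiter-Glo 30 min RT dark, luminescence read.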
# DT40 TDP1 CPT – DT40-hTDP1 cell growth loss with CPT; chicken DT40 Tdp1-/-;hTDP1 cells + 20 nM CPT, ATP luminescence, 48 h; 420,000 tested, 12% active; Potency, µM (doses to about 46.2 µM), without a hit: top-dose activity change, negative = growth inhibition, most hits filed as inhibitors; also: potency is read from the fitted curve at half-maximal effect; nearly all actives have a fitted effect of over 55% in size
#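 Cell growth measured by CellTiter-Glo luminescence after a minimum 48 h, 37 C compound exposure with 20 nM CPT in Tdp1-knockout DT40 cells stably expressing hTDP1, seeded 400/well; qHTS titration format.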
# RORg inh – inhibitors of mouse ROR gamma transcriptional activity | Potency, µM (highest dose often 53.6 µM), without a hit: at the top dose activity change, negative = inhibition, actives largely listed as inhibitors | P51450 | 310,000 tested, 5.4% active | Drosophila S2 Gal4-RORgamma UAS-luciferase reporter, 20 h; also: potency is read from the fitted curve at half-maximal effect; nearly all actives have a fitted effect of over 60% in size
# Target sequence (P51450 whole entry, looked up, the tested form may be a part): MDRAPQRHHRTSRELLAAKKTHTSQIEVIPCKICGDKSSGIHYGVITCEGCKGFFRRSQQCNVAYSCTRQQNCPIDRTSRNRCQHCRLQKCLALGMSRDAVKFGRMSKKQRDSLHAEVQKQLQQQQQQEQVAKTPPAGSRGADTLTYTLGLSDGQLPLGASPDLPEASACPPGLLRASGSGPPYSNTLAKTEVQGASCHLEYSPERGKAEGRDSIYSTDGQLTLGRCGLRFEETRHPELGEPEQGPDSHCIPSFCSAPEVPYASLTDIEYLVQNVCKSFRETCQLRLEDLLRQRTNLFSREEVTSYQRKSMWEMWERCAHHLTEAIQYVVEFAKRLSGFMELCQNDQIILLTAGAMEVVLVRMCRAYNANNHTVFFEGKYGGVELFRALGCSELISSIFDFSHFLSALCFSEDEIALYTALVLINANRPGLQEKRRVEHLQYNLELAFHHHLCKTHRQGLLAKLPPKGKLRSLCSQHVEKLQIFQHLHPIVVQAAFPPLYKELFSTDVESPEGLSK
#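 Stable Schneider cell line, Gal4 DNA-binding domain fused to ROR gamma, UAS-luciferase. Cmpd 1 hr RT → CuSO4 700 uM final → 20 hr RT → luciferase reagent 10 min → luminescence.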
# Numbers without * were called inactive; u = inconclusive; x = not tested or not shown; [ ] = remark or other dose. Rows were chosen to be rich in hits. Some 21% of all compounds tested hit in one or more screens of this group. Unless noted, calls follow the shape of the dose curve; as a rule, active = well fitted curve in the direction sought with a large enough effect; inconclusive = small, poorly fitted or top-dose-only effect, or another doubt; inactive = no such curve, though single readings can be large; an effect the other way counts as inactive or inconclusive. % is scaled to controls: 0 for no effect and ±100 for the full control effect.
SMILES,ELG1 DNA repair,VP16 counter,IL1B secr inh,DT40 TDP1 no CPT,DT40 TDP1 CPT,RORg inh
COC(=O)c1cc(OC)c(OC)cc1NC(=O)c1ccc2c(c1)CCN2S(C)(=O)=O,x,x,x,0.3%,-3.4%,x
OC[C@@H]1CN(Cc2cccc3ccccc23)C[C@H](n2cnc3c(NCc4ccco4)ncnc32)O1,x,x,u,20.6µM*,20.6µM*,x
COc1ccc(N2CCN(Cc3nc(Cc4cccc(F)c4)no3)C(C)C2)cc1 (stereo not given),u,-4.0%,1.7,18.4µM*,-24.7%,6.4%
COc1ccc(/C=N/NC(=O)c2cc(-c3cccnc3)nc3ccccc23)c(OC)c1,3.7%,0.7%,27.4,4.61µM*,u,u
O=S(=O)(c1ccccc1F)N1CCN(c2nc(-c3cccnc3)nc3ccccc23)CC1,18.3µM*,x,4.4,20.6µM*,u,x
C=CC[C@H](CC(=O)N(CCO)Cc1ccccc1)C(=O)N[C@H](COC(=O)[C@H](CC=C)CC(=O)OC(C)(C)C)Cc1ccccc1,u,x,-27.0,20.6µM*,23.1µM*,x
CCC(c1nnc(SCC(=O)Nc2nnc(-c3ccccc3)o2)o1)N(C)C (stereo not given),12.8%,u,65.7,-5.7%,-4.7%,12.6µM*
CCN(C(=O)CCc1nc(-c2ccccc2F)no1)c1cc(OC)ccc1OC,u,-0.9%,-11.5,u,23.1µM*,-39.7%
CCCS(=O)(=O)NC(=O)C1(C)CCCN(C(=O)c2cc(C)nn2C(C)(C)C)C1 (stereo not given),x,x,32.5,7.9%,8.4%,x
COc1cccc(/C=C/c2nc(C#N)c(NCCN(C)C)o2)c1,x,x,x,u,-29.9%,x
NC(C(=O)O)[C@H](O)C(=O)O (stereo not given in full),x,x,x,-28.4%,-5.5%,x
CCCCNC(=O)CCn1c(=O)c2cccn2c2ccc(F)cc21,-2.5%,-1.6%,-3.5,u,u,25.3%
COc1ccccc1-c1nc(S(=O)(=O)c2ccccc2)c(N2CCC(C)CC2)o1,x,x,x,3.66µM*,23.1µM*,x
C/C(=C\C(=O)c1ccc(Cl)cc1)Nc1ccc(Br)cc1,x,x,-50.3*,-28.2%,-3.3%,x
COc1ccc2cc(-c3cc(C(=O)O)c4ccccc4n3)ccc2c1,u,-2.0%,28.2,u,u,3.8%
COc1cc(OC)c2c(C)cc(=O)oc2c1,u,-10.6%,u,4.5%,10.0%,0.8%
CCCCN1C(=O)C(=O)NC[C@H]1Cc1cccc2ccccc12,x,x,20.2,-21.2%,-19.8%,x
COc1ccc(N2CCN(C(=O)CN3C(=O)NC4(CCCCC4C)C3=O)CC2)cc1 (stereo not given),-2.2%,x,-22.9,-28.3%,7.3%,x
COc1ccc(CCNC(=O)C2CCN(c3ncnc4c3nc3n4CCCCC3)CC2)c(OC)c1,x,x,x,0.1%,10.8%,x
COc1ccc(CNC(=O)C[C@H]2C(=O)N(Cc3ccc(OC)cc3)C[C@@H]2Cc2ccccc2)cc1,-29.8%,-4.5%,4.8,8.91µM*,20.6µM*,u
O=C(Cc1ccccc1)NNc1c2ccccc2nc2ccccc12,-9.4%,u,17.8,u,20.6µM*,u
CCOCCCNC(=O)c1ccc2c(c1)ncn2-c1ccc(C)cc1C,-2.1%,1.4%,-16.2,16.4µM*,-26.2%,7.5%
Cc1cccc(NC(=O)CCN2C(=O)c3cccc([N+](=O)[O-])c3C2=O)c1,-4.9%,-4.7%,16.4,18.0%,0.8%,6.3%
Cc1cc(NNC(=O)c2cccc(C(F)(F)F)c2)nc2c1c(C)nn2C,u,u,-1.9,5.8µM*,10.3µM*,-28.8%
Cc1ccn2c(Nc3ccccc3C)c(-c3ccccc3)nc2c1,x,x,x,u,20.6µM*,x
SMILES,ELG1 DNA repair,VP16 counter,IL1B secr inh,DT40 TDP1 no CPT,DT40 TDP1 CPT,RORg inh
CC1CC1c1ccc(/C=C(\C#N)C(=O)Nc2ccccc2Cl)o1 (stereo not given),u,26.2%,-16.5,u,-20.9%,u
O=C(Nc1ccccc1)N1CCc2scc[n+]2-c2ccccc21,u,-5.2%,u,11.6µM*,5.8µM*,-2.9%
O=C(Nc1cccc2ccccc12)/C(=C/c1ccc([N+](=O)[O-])cc1)NC(=O)c1ccccc1,-26.7%,-4.5%,-12.6,20.6µM*,8.2µM*,-0.9%
O=C(Nc1ccc2nc(-c3ccco3)c(-c3ccco3)nc2c1)NC1CC1,u,28.9%,-2.1,23.1µM*,20.6µM*,-14.0%
CCOC(=O)c1ccc(N2CCCCC2)c(NS(=O)(=O)c2cccc(C(F)(F)F)c2)c1,-7.1%,-5.1%,0.0,u,u,1.7%
COc1ccc(NC(=O)c2ncoc2-c2ccco2)cc1Cl,x,x,x,-13.2%,-2.8%,x
COc1ccc(CNC(=O)C2CCCN2c2nc(C)c3ccccc3n2)cc1 (stereo not given),x,x,x,-20.5%,-0.2%[9.04 µM],x
CCOC(=O)Cn1nnc2c(sc3nc4c(c(-c5ccc(Cl)cc5)c32)CCC4)c1=O,-25.5%,u,5.9,16.4µM*,u,u
CCC(C)N(C(=O)CSc1nnc(-c2cccs2)n1C1CC1)C1CCS(=O)(=O)C1 (stereo not given),13.6%,x,11.0,3.2%,5.5%,x
COc1cc(-n2c(-c3ccccc3)n[nH]c2=S)c(OC)cc1Cl,-21.4%,-8.1%,29.9,16.4%,-1.8%,5.01µM*
Cc1ccc(-c2cc(C(=O)N3N=C(C(F)F)CC3(O)C(F)F)c3ccccc3n2)cc1C (stereo not given),u,u,-71.3*,u,18.4µM*,u
COc1ccc(NC2=CC(=O)CC(C)(C)C2)cc1,14.0%,-1.1%,-7.7,-0.6%,-4.1%,1.2%
O=C(NCCc1ccccc1)C(=O)Nc1nccs1,u,2.3%,0.0,7.7%,3.5%,-5.4%
OC1(C#Cc2c(-c3ccsc3)oc3ccc(N4CCOCC4)cc23)CCCCC1,x,x,0.0,u,u,x
CC(=O)c1cccc(OCC(=O)N2CCCc3ccccc32)c1,17.3%,-6.6%,54.7,16.4µM*,u,-14.0%
CCOC(=O)/C(N=Nc1sc(C(=O)OCC)c(C)c1C(=O)OCC)=C(\C)O,13.1%,-12.0%,x,x,x,-8.1%
O=C(CCC(F)(F)F)N1CCCC(N2CCN(c3cccc(Cl)c3)CC2)C1 (stereo not given),x,x,-8.1,u,-22.6%,x
O=C(Nc1cccc(C(F)(F)F)c1)c1ccc2nc(-c3ccco3)c(-c3ccco3)nc2c1,20.6µM*,-28.1%,-1.0,u,20.6µM*,u
